This is an account of results in PubChem BioAssay AID1671190 (National Center for Advancing Translational Sciences (NCATS), 2021).

The whole screen tested about 580,000 compounds, of which about 6,100 (1.1%) were called active. A call without a number means that no potency is given here. Not shown: some 15% with an inconclusive outcome. Only a selection was taken, and actives are over-represented in it overall. Unmarked numbers belong to inactive results. The call rests on the fitted dose curve; in most records, active means well fitted inhibition curve with a large enough effect; inconclusive means small, poorly fitted or top-dose-only effect, or another doubt; inactive means no such curve, though single readings can be large or run the other way.
Potency means the concentration at half of the fitted maximal effect.

Sequence of Polyunsaturated fatty acid lipoxygenase ALOX12 (Homo sapiens) (P18054 whole entry, looked up): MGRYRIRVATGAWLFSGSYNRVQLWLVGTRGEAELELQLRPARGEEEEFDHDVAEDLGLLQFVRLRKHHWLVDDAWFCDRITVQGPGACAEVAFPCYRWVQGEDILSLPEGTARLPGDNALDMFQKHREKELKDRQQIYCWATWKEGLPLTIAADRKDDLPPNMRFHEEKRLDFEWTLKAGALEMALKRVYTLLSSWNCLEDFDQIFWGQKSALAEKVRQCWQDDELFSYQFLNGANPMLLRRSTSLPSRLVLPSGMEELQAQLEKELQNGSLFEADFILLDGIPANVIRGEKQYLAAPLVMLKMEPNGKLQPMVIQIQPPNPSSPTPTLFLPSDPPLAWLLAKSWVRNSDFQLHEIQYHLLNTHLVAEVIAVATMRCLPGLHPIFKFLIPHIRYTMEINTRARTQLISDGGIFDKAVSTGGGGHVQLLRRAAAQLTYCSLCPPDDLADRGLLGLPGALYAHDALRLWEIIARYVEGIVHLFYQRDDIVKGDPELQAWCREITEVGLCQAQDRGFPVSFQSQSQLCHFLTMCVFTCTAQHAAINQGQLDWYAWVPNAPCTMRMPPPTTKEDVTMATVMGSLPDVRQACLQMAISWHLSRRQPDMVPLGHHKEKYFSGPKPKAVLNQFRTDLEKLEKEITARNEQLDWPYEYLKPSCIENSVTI

In the test the target is Polyunsaturated fatty acid lipoxygenase ALOX12 (Homo sapiens) (UniProt P18054). Nature of the test: Primary qHTS assay for inhibitors of human arachidonate 12S-lipoxygenase (ALOX12): Round 2. To be noted: purified 12hLO, xylenol orange hydroperoxide absorbance; series mostly up to 108 µM. The method in brief:
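Hydroperoxide product was detected by ferrous iron/xylenol orange as the 573 to 405 nm absorbance ratio. Arachidonic acid at 40 uM (final) was turned over for 30 min at room temperature by 150 nM human 12hLO, pH 7.0 Hepes buffer, after 15 min compound preincubation.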
For orientation: qHTS replaces the single test concentration by a dilution series.
As for `O[C@H]1C[C@H](c2ccc(Cl)cc2)N(Cc2cccs2)C[C@@H]1n1cc(C2CC2)nn1`, the Potency is 44.7 µM (active).

As for `O=c1cc(-c2cccnc2)nc2n(Cc3cccc(F)c3)c3ccccc3n12`, the Potency entry is “inactive”.

`CC(=O)C1=C(C)N(Cc2ccc(Cl)cc2)C(=S)NC1c1ccc(F)cc1` (stereo unspecified): the Potency is 44.7 µM (active).

As to `Cc1ccc(-c2noc([C@@H]3Cc4nc[nH]c4CN3C(=O)Nc3ccccc3)n2)cc1`, the Potency result was “inactive”.

In the case of `CC(NC(=O)CSc1ccc(F)c(F)c1)c1nc2ccccc2[nH]1` (stereo unspecified), the Potency entry is “inactive”.

With `O=C(CN1CCN(C/C=C/c2ccccc2)CC1)Nc1ccc(F)cc1F`, the Potency result was “inactive”.

Regarding `CC1(C(=O)NS(=O)(=O)C2CC2)CCCN(C(=O)CSc2ccccc2)C1` (stereo unspecified), the Potency result was “inactive”.

As to `Cc1ccccc1C(=O)NCCN=C1NS(=O)(=O)c2ccccc21`, the Potency result was “inactive”.

With `CC(C)OCC(O)Cn1c(NCc2ccccc2)nc2c1c(=O)[nH]c(=O)n2C` (stereo unspecified), the Potency entry is “inactive”.

As to `COC(=O)c1ccc(CNC(=O)Cn2cc(C)c(=O)[nH]c2=O)cc1`, the Potency result is “inactive”.

In the case of `CNC(=O)c1ccc(NC(=O)CCn2c(=O)oc3cc(S(=O)(=O)N4CCCC4)ccc32)cc1`, the Potency was 35.5 µM (active).

Regarding `CCCCCn1c(=O)[nH]c2cc(C(=O)NCCN(C)CCCC)ccc2c1=O`, the Potency entry is “inactive”.

`CC(C)Cn1cncc1CNC(=O)c1ccc2nc(-c3ccc(F)cc3)cn2c1`: the Potency entry was “inactive”.

Take `Cc1ccc(NC(=S)NC(=O)c2ccc(-c3ccccc3)cc2)c(C)c1`: the Potency is 17.8 µM (active).

Regarding `C/C(=N\NC(=S)NCc1ccccc1)C1CCCCC1`, the Potency is 39.8 µM (active).

Consider `CCN1CN(Cc2ccccc2)CNC1=S`, for which the Potency result is “inactive”.

Consider `Cc1ccc(S(=O)(=O)N2CCN(Cc3cccc(C)c3O)CC2)cc1`, for which the Potency entry is “inactive”.

As for `CCCCOc1cc(O)c2c(=O)cc(-c3ccccc3)oc2c1`, the Potency result is “inactive”.

Regarding `CC(C)c1ccc(C(=O)N/N=C/CCc2ccccc2)cc1`, the Potency result was “inactive”.

As for `O=C(CSc1nnc(-c2ccc(Cl)cc2)o1)N1CCC(c2ccccc2)=N1`, the Potency result was “inactive”.

For the compound `CSCC(NS(=O)(=O)c1ccc(C)cc1)C(=O)O` (stereo unspecified), the Potency entry is “inactive”.

In the case of `Cc1cccc(C)c1NC(=O)C(c1ccc(C(F)(F)F)cc1)n1c(=O)c(-c2ccco2)nc2ccccc21` (stereo unspecified), the Potency was 14.1 µM (active).

Consider `Cc1ccc(-c2csc(N(Cc3ccco3)C(=O)c3cccs3)n2)cc1`, for which the Potency result is “inactive”.

For the compound `CCc1ccc(CN(C)C(=O)Cn2cnc3c2c(=O)n(C)c(=O)n3C)cc1`, the Potency result was “inactive”.

For `COc1ccc(C(=O)CSc2n[nH]c(N)n2)cc1`, the Potency entry is “inactive”.

Regarding `NC1=C([N+](=O)[O-])C(c2ccccc2)C2=C(CCCC2=O)O1` (stereo unspecified), the Potency entry was “inactive”.

For `O=[N+]([O-])c1ccc(Oc2ccc3ccncc3c2)cc1C(F)(F)F`, the Potency result is “inactive”.

For the compound `CCOc1cc(C2/C(=C(/O)c3ccc(S(=O)(=O)N4CCCCC4)cc3)C(=O)C(=O)N2CCOC)ccc1O` (stereo unspecified), the Potency entry is “inactive”.

For the compound `COC(=O)Nc1ccc(S(=O)(=O)Nc2cc(OC)nc(OC)n2)cc1`, the Potency result is “inactive”.

Take `CCOc1cccc(/C=N/N2C(=O)CSC2=S)c1O`: the Potency is 31.6 µM (active).

With `O=C(c1cccc(Cl)c1)N1CCC2(CC1)NCc1ccccc1NC2=O`, the activity change, negative = inhibition is 3.75% [at 6.33 µM].

On to `COc1ccc2nc(SC3CC(=O)N(c4ccc(F)cc4)C3=O)nc(C)c2c1` (stereo unspecified), for which the Potency entry was “inactive”.

On to `CSc1ccc(C(=O)N2CCC(n3nccc3NC(=O)CC(C)C)CC2)cc1`, for which the Potency entry was “inactive”.

With `COc1ccc(CNC(=O)C(C)[C@@H]2CCc3c(C)cc(OCCN4CCOCC4)c(C)c3C2)cc1` (stereo partly specified), the Potency entry is “inactive”.

Take `Cc1nnc(SCc2cc(=O)[nH]c(N3CCN(Cc4ccccc4)CC3)n2)s1`: the Potency entry was “inactive”.

Take `O=C(Nc1cccc(Br)c1)c1csc2c1CCCC2`: the Potency entry is “inactive”.

In the case of `CC(=O)NC(C(=O)NC(C)c1cccc(Cl)c1)C(C)C` (stereo unspecified), the Potency entry was “inactive”.

Take `O=C1c2ccccc2C(=O)N1CCCCCCN1C(=O)c2ccccc2C1=O`: the Potency was 35.5 µM (active).

With `Cc1cc(C)c(/C=N/NC(=O)c2ccccc2)c(C)c1`, the Potency entry was “inactive”.

With `COc1ccc(C2Cn3cnc(-c4nc(-c5ccc(OC)cc5OC)no4)c3CO2)cc1` (stereo unspecified), the Potency result was “inactive”.

For `Cc1ccc(C(=O)Nc2cnc3ccccc3c2)cc1[N+](=O)[O-]`, the Potency result was “inactive”.

Turning to `Cc1ccc(S(=O)(=O)/N=C2\C=C(NS(=O)(=O)c3ccc(C)cc3)C(=O)c3ccccc32)cc1`, the Potency was 15.8 µM (active).

As for `O=C(CN1CCN(C(=O)CCCc2c[nH]c3ccccc23)CC1)NC1CC1`, the Potency result is “inactive”.

Consider `Cc1cc2oc(C(=O)Nc3ccc(S(=O)(=O)N4CCCC(C)C4)cc3)cc(=O)c2cc1C` (stereo unspecified), for which the Potency entry was “inactive”.

On to `COc1ccc(CCn2c(NC3CCCCC3)nc3c2c(=O)[nH]c(=O)n3C)cc1`, for which the Potency result is “inactive”.

Consider `COc1cccc(-c2cc(NC(C)=O)c3ncc(-c4cccc(C(C)=O)c4)n3c2)c1`, for which the Potency entry was “inactive”.

As for `CN(C)C(=O)C(NCCc1c[nH]c2ccccc12)c1ccccc1` (stereo unspecified), the Potency entry is “inactive”.

With `CCCCCCCCCC(=O)NN=C1CCCCCCCCCCC1`, the Potency entry is “inactive”.

On to `CCNC(=S)Nc1ccc(C)cc1Br`, for which the Potency result is “inactive”.

`CCc1ccc(C(=O)Nc2ccc(Cl)cc2)cc1S(=O)(=O)N1CCOCC1`: the Potency result is “inactive”.

For `COc1ccc(-c2ccnc(N[C@H]3CO[C@H]4[C@@H]3OC[C@H]4OC(=O)Nc3cccc4ccccc34)n2)cc1`, the Potency result was “inactive”.

For `CN(c1ccccc1)c1cc(=O)c2ccnc(-c3ccc(CO)cc3)c2o1`, the Potency entry is “inactive”.

For `N#Cc1cccc(NC(=O)CSc2nnc(Cc3ccccc3)o2)c1`, the Potency entry is “inactive”.

As to `CCN(CC)C(=O)C1=C(C)N(Cc2ccc(F)cc2)C(=O)C(CC(=O)NC2CCCC2)C1` (stereo unspecified), the Potency result was “inactive”.

With `N#Cc1cccc(-c2ccc3ncnc(NCc4cccs4)c3c2)c1`, the Potency is 50.1 µM (active).

For `COC(=O)c1ccccc1NS(=O)(=O)c1ccc2c(c1)CCCN2C(C)=O`, the Potency result is “inactive”.

Consider `CCOC(=O)c1cccc(NC(=O)C2=Cc3ccccc3OC=C2)c1`, for which the Potency result is “inactive”.

For `CN(C)c1ccc(C=C2C(=O)OC3(CCCC3)OC2=O)cc1`, the Potency is 44.7 µM (active).

`Cc1cccc(NC(=S)N2CCC(O)CC2)c1C`: the Potency result is “inactive”.

With `CCNc1ncc(CN2CCN(c3cccc(C(F)(F)F)c3)CC2)cn1`, the Potency result was “inactive”.

Take `C[C@H](NC(=O)Cc1n[nH]c(=O)c2ccccc12)C(=O)N1CCN(c2ccccc2)CC1`: the Potency entry is “inactive”.

In the case of `CC(C)Oc1ccc(NC(=O)c2cc3ccccc3o2)cc1`, the Potency entry was “inactive”.

Regarding `COCCNC(=O)COc1cc(O)c2c(=O)cc(-c3ccccc3)oc2c1`, the Potency result was “inactive”.

On to `COc1ccccc1NS(=O)(=O)c1ccc2oc(SCCOc3ccccc3F)nc2c1`, for which the Potency result was “inactive”.

Turning to `Cc1[nH]c2ccccc2c1C(=O)C(C)Sc1nnc(C2CC2)o1` (stereo unspecified), the Potency entry was “inactive”.

Regarding `CC(C)CNC(=O)NC1=C(C#N)C(C)(C)Cc2ccccc21`, the Potency entry is “inactive”.

Regarding `COc1ccc(Nc2nc3ccccc3nc2NS(=O)(=O)c2ccc(OC)cc2)cc1`, the Potency result is “inactive”.

Take `C=CCSc1nc2c(c(=O)[nH]c(=O)n2C)n1CCCCC`: the Potency result was “inactive”.

In the case of `COc1cc(CN2C[C@@H](CO)[C@H](c3nc(C)no3)C2)ccc1F`, the Potency result was “inactive”.

On to `O=C(COC(=O)c1cnccn1)Nc1ccc(Cl)cc1C(F)(F)F`, for which the Potency was 10 µM (active).

Consider `Cc1ccc(C(=O)Nc2cc3c(cc2N2CCCC2)n(C)c(=O)c(=O)n3C)cc1`, for which the Potency entry is “inactive”.

Regarding `CCC(C)NC(=S)Nc1ccc(C)cc1` (stereo unspecified), the Potency result was “inactive”.

In the case of `O=C(NC(=O)c1ccccc1N1CCCCC1)Nc1ccc(Br)cc1`, the Potency entry was “inactive”.

With `Cc1ccc(-c2c3c(nc4sc5c(c24)CCC5)-c2cc(F)ccc2S(=O)(=O)C3)cc1`, the Potency result was “inactive”.

Take `CCN1C(=O)[C@H]2[C@@H](c3ccc(-c4ccc(F)cc4)cc3)N[C@@](Cc3ccccc3)(C(=O)OC)[C@H]2C1=O`: the Potency result was “inactive”.

For `COC(=O)c1sc(=S)n(-c2ccccc2)c1N`, the Potency was 44.7 µM (active).

Regarding `Cc1c(Cl)cccc1NC(=O)COC(=O)c1nn(C)c(=O)c2ccccc12`, the Potency result is “inactive”.

Regarding `CC(C)N(C(=O)COC(=O)/C=C/c1cccc2cccnc12)c1ccccc1`, the Potency result is “inactive”.

As for `O=C(NCCc1ccccn1)c1nc(Cn2cc([N+](=O)[O-])cn2)no1`, the Potency entry is “inactive”.

Regarding `COc1ccc(CCNc2ncnc3c2cnn3-c2ccc(C)cc2)cc1`, the Potency was 28.2 µM (active).

As to `COCC(=O)N1CCC(c2nc(C3CCOCC3)n[nH]2)CC1`, the Potency result is “inactive”.

As for `N#CCCN1CCC(c2ccccc2)C1` (stereo unspecified), the Potency result is “inactive”.

Regarding `Cc1ccc(NC(=O)C2=Cc3sc4c(c3CS2)CCCC4)c(C)c1`, the Potency was 20 µM (active).

Take `CC(=O)c1c(N2CCOCC2)nc(=S)n(Cc2ccccc2)c1C`: the Potency result is “inactive”.

Regarding `COc1cccc2cc(S(=O)(=O)c3ccc(Cl)c(Cl)c3)c(=O)oc12`, the Potency entry was “inactive”.

Take `Nc1nc(COC(=O)c2ccc(OC(F)F)cc2)nc2ccccc12`: the Potency entry was “inactive”.

Consider `O=C(CSc1ncnc2sc3c(c12)CCCC3)Nc1ccc(F)cc1`, for which the Potency result is “inactive”.

Regarding `COc1ccc(CC(=O)Nc2ccc(-c3nc4ccccc4s3)c(C)c2)cc1`, the Potency result was “inactive”.

On to `CC(C)N(C(=O)Cn1c(CN2CCOCC2)nc2ccccc21)c1ccccc1`, for which the Potency entry was “inactive”.

Turning to `CCN(CC(=O)NC(C)C)C(=O)Cn1c(=O)c2c(ncn2CC(C)C)n(Cc2ccccc2)c1=O`, the Potency entry was “inactive”.

Take `COCc1[nH][nH]c(=O)c1C=Nc1ccc(F)cc1F`: the Potency is 12.6 µM (active).

Turning to `CCOC(=O)C1Cn2c(nc3c(c2=O)C(C)(CC)Cc2ccccc2-3)S1` (stereo unspecified), the Potency entry was “inactive”.

`CCCCCCCC1CCC(c2ccc(-c3ccc(CCCC)cn3)cc2)CC1` (stereo unspecified): the Potency result was “inactive”.

`CCCCc1ccc(C(=O)Cn2nnc(-c3cccc(F)c3)n2)cc1`: the Potency entry is “inactive”.

As for `O=C(OCc1ccccc1)N1CCOCC12CCN(Cc1cccc(O)c1)CC2`, the Potency result is “inactive”.

On to `COc1ccc(CCNC(=O)CSc2nc(C)nc3c2oc2ccccc23)cc1OC`, for which the Potency result is “inactive”.

As to `Cc1nn2c(c1-c1ccnn1C(C)C)N(CC1CCOCC1)CCC2`, the Potency was 12.6 µM (active).

`COc1ccc(CC/C(C)=N/O)cc1`: the Potency result is “inactive”.

In the case of `C=CCn1c(-n2nc(CC)cc2CC)nc2c1c(=O)n(C)c(=O)n2C`, the Potency result is “inactive”.

For `Cc1cccc(CN2CCN(C3CN(Cc4cn(Cc5ccccc5F)nn4)S(=O)(=O)C3)CC2)c1` (stereo unspecified), the Potency entry is “inactive”.

With `Fc1ccccc1COc1ccc(-c2nnco2)cc1`, the Potency entry is “inactive”.
